In assay [1] the target is Retinoic acid receptor RXR-alpha (Homo sapiens) (UniProt P19793). Description: OT_NURR1_NURR1RXRa_0480: Odyssey Thera (OT) 8-hour HEK293T Protein Complementation Assay for Nurr1/retinoid X receptor (RXR) (AID 2283385; active means hit-call score of the fitted dose curve at least 0.9, where 1 is the maximum). The method, boiled down:
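HEK293T cells expressing Nurr1 and RXRα fused to reporter fragments were dosed with compound for 8 hours. Complex formation was read as fluorescence intensity and analysed as gain of signal against DMSO as baseline.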

Assay [2] shares this target. As to the kind of experiment: OT_NURR1_NURR1RXRa_1440: Odyssey Thera (OT) 24-hour HEK293T Protein Complementation Assay for Nurr1/retinoid X receptor (RXR) (AID 2283386; active means hit-call score of the fitted dose curve at least 0.9, where 1 is the maximum). Put shortly:
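HEK293T cells were dosed with compound and read 24 h later by fluorescence intensity in a protein-fragment complementation format, where Nurr1–RXRα interaction reconstitutes a split reporter. Activity was fitted as gain of signal relative to DMSO baseline.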

For assay [3], the target named is Peroxisome proliferator-activated receptor gamma (Homo sapiens) (UniProt P37231). As to the kind of experiment: OT_PPARg_PPARgSRC1_1440: Odyssey Thera (OT) 24-hour Protein-Complementation Assay for Peroxisome Proliferator-activated Receptor Gamma/ SRC-1 Co-activator (AID 2283388; active means hit-call score of the fitted dose curve at least 0.9, where 1 is the maximum). Put shortly:
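HEK293T transiently transfected with PPARg/SRC-1 split-Venus YFP fusions 48 h before dosing, then treated 24 h at 37C. Fixed cells imaged; nuclear/cytoplasmic 488 nm fluorescence ratio, gain of signal versus DMSO.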

Assay [4] can be described thus: CEETOX_H295R_11DCORT: CeeTox H295R High-throughput Steroidogenesis Assay for 11-Deoxycortisol (11DCORT) (AID 2283432).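 On AC50: 11-deoxycortisol secreted into the medium measured by LC-MS/MS.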 The settings on record: actives raise or lower the signal. Put shortly: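 H295R cells prestimulated 48 h with 10 uM forskolin, then exposed 48 h to chemical in 0.1% DMSO. 11-Deoxycortisol in medium quantified by HPLC-MS/MS after MTBE extraction; bidirectional fit versus DMSO. MTT viability read in same wells.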

Assay [5] in a line: CEETOX_H295R_OHPREG: CeeTox H295R High-throughput Steroidogenesis Assay for OH-Pregnenolone (OHPREG) (AID 2283434). Conditions: actives raise or lower the signal. The method, boiled down:
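Hormone levels in spent medium were measured by tandem mass spectrometry following liquid-liquid extraction. Cells (H295R) had been forskolin-stimulated (10 uM, 48 h) before a 48 h chemical exposure at 0.1% DMSO, with activity fitted in both directions against DMSO.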

Assay [6] in a line: CEETOX_H295R_OHPROG: CeeTox H295R High-throughput Steroidogenesis Assay for OH-Progesterone (OHPROG) (AID 2283435). The settings on record: actives raise or lower the signal. The method, boiled down: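 H295R human adrenal cells were prestimulated 48 h with 10 uM forskolin, then exposed 48 h to test chemical (0.1% DMSO final). 17alpha-hydroxyprogesterone in medium was measured by HPLC-MS/MS after MTBE extraction; bidirectional fitting vs DMSO.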

Assay [7] can be described thus: CEETOX_H295R_CORTIC: CeeTox H295R High-throughput Steroidogenesis Assay for Corticosterone (CORTIC) (AID 2283437).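 Further: corticosterone secreted into medium quantified by mass spectrometry.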 The settings on record: actives raise or lower the signal. The method, boiled down: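 Corticosterone secreted into medium is measured by reverse-phase HPLC with tandem MS following liquid-liquid extraction. Cells are forskolin-stimulated (10 uM, 48 h) before 48 h test exposure; activity fitted in both directions against DMSO.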

Assay [8] is described as follows: CEETOX_H295R_CORTISOL: CeeTox H295R High-throughput Steroidogenesis Assay for Cortisol (AID 2283438).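 Further: cortisol secreted into medium quantified by LC-MS/MS.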 Conditions: actives raise or lower the signal. The method, boiled down:
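H295R human adrenal cells were prestimulated 48 h with 10 uM forskolin, then exposed 48 h to test chemical (0.1% DMSO final). Medium cortisol was quantified by HPLC-MS/MS after MTBE extraction; bidirectional fitting relative to DMSO baseline.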

A short description of assay [9]: CEETOX_H295R_DOC: CeeTox H295R High-throughput Steroidogenesis Assay for DOC (AID 2283439). The settings on record: actives raise or lower the signal. The method, boiled down:
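H295R adrenal cells prestimulated 48 h with 10 uM forskolin, then exposed 48 h to test chemical (0.1% DMSO final). Medium 11-deoxycorticosterone extracted with MTBE, quantified by HPLC-MS/MS; bidirectional fit versus DMSO baseline; MTT viability in same wells.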

Assay [10] is described as follows: CEETOX_H295R_PROG: CeeTox H295R High-throughput Steroidogenesis Assay for Progesterone (PROG) (AID 2283442).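 On AC50: human H295R adrenal cells primed with 10 µM forskolin before dosing.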 The settings on record: actives raise or lower the signal. Put shortly: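 H295R adrenal cells prestimulated 48 h with 10 uM forskolin, then exposed 48 h to test chemical in 0.1% DMSO. Progesterone in medium quantified by HPLC-MS/MS after MTBE extraction; viability checked by MTT in same wells.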

Read-out in assay [11]: Fatty acid synthase (Homo sapiens) (UniProt P49327)
Description: LTEA_HepaRG_FASN: Life Technologies and Expression Analysis (LTEA) Assay for Fatty Acid Synthase (FASN) using HepaRG (AID 2283448). The settings on record: mRNA level, 48 h; actives raise or lower the signal. Put shortly:
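Differentiated human HepaRG cells were exposed for 48 h in serum-free induction medium to eight half-log concentrations up to 100 uM in 0.5% DMSO, in duplicate. FASN mRNA was quantified by TaqMan qRT-PCR, normalized to ACTB/GAPDH/POLR2A, and fitted bidirectionally against DMSO.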

Read-out in assay [12]: Cyclin D2 (CCND2), CCND2 (gene 894)
Description: LTEA_HepaRG_CCND2: Life Technologies and Expression Analysis (LTEA) Assay for Cyclin D2 (CCND2) using HepaRG (AID 2283449). The settings on record: mRNA level, 48 h; actives raise or lower the signal. The method, boiled down:
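Read-out is CCND2 mRNA level measured by qRT-PCR in human HepaRG liver cells and normalised to three housekeeping genes. Chemicals were applied for 48 h at up to 100 uM, with gain or loss fitted relative to 0.5% DMSO.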

Read-out in assay [13]: Cyclin Dependent Kinase Inhibitor 1A (CDKN1A), CDKN1A (gene 1026)
Description: LTEA_HepaRG_CDKN1A: Life Technologies and Expression Analysis (LTEA) Assay for Cyclin Dependent Kinase Inhibitor 1A (CDKN1A) using HepaRG (AID 2283450). The settings on record: mRNA level, 48 h; actives raise or lower the signal. The method, boiled down: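 Differentiated HepaRG cells in serum-free induction medium, exposed 48 h in duplicate to eight half-log concentrations up to 100 uM in 0.5% DMSO. mRNA measured by TaqMan qRT-PCR, normalized to ACTB, GAPDH, POLR2A; bidirectional fit versus DMSO.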

Read-out in assay [14]: Cyclin D1 (CCND1), CCND1 (gene 595)
Description: LTEA_HepaRG_CCND1: Life Technologies and Expression Analysis (LTEA) Assay for Cyclin D1 (CCND1) using HepaRG (AID 2283451). The settings on record: mRNA level, 48 h; actives raise or lower the signal. The method, boiled down: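 Differentiated HepaRG cells exposed 48 h in serum-free induction medium to eight half-log concentrations from 100 uM top, 0.5% DMSO, duplicates. CCND1 mRNA measured by Fluidigm TaqMan qRT-PCR, normalised to ACTB, GAPDH, POLR2A; bidirectional fit.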

Read-out in assay [15]: catalase (CAT), CAT (gene 847)
Description: LTEA_HepaRG_CAT: Life Technologies and Expression Analysis (LTEA) Assay for catalase (CAT) using HepaRG (AID 2283452). The settings on record: mRNA level, 48 h; actives raise or lower the signal. Put shortly: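 Expression of CAT was quantified by TaqMan qRT-PCR with ACTB/GAPDH/POLR2A normalization after 48 h chemical exposure of HepaRG. Eight-point half-log series, top 100 uM, in 0.5% DMSO; gain or loss fitted against vehicle.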

Read-out in assay [16]: Tumor necrosis factor receptor superfamily member 6 (Homo sapiens) (UniProt P25445)
As to the kind of experiment: LTEA_HepaRG_FAS: Life Technologies and Expression Analysis (LTEA) Assay for Fas cell surface death receptor (FAS) using HepaRG (AID 2283447). Conditions: mRNA level, 48 h; actives raise or lower the signal. The method, boiled down:
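FAS transcript level was measured by TaqMan qRT-PCR against three housekeeping genes after 48 h chemical exposure. Cells were HepaRG, 0.5% DMSO vehicle, with a top concentration of 100 uM and half-log dilutions over eight points, in duplicate.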

SMILES strings stand for the structures. Records with an inconclusive call do not appear. The source made the active and inactive calls. How the source made its calls, unless noted: active means hit-call score of the fitted dose curve at least 0.9, where 1 is the maximum; inactive means score below 0.9.

Retinoic acid receptor RXR-alpha (Homo sapiens), sequence (P19793 whole entry, looked up, the tested form may be a part): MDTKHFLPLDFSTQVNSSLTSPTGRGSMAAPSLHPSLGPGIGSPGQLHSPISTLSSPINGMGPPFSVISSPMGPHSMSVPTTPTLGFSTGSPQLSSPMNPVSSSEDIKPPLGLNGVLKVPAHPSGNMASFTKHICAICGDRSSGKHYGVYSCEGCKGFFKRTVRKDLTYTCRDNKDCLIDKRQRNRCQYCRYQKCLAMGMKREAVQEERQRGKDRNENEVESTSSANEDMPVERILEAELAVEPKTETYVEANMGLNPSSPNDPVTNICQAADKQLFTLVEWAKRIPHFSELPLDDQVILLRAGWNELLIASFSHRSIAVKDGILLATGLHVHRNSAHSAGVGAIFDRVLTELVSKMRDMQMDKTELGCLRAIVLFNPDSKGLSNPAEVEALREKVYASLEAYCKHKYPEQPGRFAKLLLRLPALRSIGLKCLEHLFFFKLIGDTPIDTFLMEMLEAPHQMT
Fatty acid synthase (Homo sapiens), sequence (P49327 whole entry, looked up): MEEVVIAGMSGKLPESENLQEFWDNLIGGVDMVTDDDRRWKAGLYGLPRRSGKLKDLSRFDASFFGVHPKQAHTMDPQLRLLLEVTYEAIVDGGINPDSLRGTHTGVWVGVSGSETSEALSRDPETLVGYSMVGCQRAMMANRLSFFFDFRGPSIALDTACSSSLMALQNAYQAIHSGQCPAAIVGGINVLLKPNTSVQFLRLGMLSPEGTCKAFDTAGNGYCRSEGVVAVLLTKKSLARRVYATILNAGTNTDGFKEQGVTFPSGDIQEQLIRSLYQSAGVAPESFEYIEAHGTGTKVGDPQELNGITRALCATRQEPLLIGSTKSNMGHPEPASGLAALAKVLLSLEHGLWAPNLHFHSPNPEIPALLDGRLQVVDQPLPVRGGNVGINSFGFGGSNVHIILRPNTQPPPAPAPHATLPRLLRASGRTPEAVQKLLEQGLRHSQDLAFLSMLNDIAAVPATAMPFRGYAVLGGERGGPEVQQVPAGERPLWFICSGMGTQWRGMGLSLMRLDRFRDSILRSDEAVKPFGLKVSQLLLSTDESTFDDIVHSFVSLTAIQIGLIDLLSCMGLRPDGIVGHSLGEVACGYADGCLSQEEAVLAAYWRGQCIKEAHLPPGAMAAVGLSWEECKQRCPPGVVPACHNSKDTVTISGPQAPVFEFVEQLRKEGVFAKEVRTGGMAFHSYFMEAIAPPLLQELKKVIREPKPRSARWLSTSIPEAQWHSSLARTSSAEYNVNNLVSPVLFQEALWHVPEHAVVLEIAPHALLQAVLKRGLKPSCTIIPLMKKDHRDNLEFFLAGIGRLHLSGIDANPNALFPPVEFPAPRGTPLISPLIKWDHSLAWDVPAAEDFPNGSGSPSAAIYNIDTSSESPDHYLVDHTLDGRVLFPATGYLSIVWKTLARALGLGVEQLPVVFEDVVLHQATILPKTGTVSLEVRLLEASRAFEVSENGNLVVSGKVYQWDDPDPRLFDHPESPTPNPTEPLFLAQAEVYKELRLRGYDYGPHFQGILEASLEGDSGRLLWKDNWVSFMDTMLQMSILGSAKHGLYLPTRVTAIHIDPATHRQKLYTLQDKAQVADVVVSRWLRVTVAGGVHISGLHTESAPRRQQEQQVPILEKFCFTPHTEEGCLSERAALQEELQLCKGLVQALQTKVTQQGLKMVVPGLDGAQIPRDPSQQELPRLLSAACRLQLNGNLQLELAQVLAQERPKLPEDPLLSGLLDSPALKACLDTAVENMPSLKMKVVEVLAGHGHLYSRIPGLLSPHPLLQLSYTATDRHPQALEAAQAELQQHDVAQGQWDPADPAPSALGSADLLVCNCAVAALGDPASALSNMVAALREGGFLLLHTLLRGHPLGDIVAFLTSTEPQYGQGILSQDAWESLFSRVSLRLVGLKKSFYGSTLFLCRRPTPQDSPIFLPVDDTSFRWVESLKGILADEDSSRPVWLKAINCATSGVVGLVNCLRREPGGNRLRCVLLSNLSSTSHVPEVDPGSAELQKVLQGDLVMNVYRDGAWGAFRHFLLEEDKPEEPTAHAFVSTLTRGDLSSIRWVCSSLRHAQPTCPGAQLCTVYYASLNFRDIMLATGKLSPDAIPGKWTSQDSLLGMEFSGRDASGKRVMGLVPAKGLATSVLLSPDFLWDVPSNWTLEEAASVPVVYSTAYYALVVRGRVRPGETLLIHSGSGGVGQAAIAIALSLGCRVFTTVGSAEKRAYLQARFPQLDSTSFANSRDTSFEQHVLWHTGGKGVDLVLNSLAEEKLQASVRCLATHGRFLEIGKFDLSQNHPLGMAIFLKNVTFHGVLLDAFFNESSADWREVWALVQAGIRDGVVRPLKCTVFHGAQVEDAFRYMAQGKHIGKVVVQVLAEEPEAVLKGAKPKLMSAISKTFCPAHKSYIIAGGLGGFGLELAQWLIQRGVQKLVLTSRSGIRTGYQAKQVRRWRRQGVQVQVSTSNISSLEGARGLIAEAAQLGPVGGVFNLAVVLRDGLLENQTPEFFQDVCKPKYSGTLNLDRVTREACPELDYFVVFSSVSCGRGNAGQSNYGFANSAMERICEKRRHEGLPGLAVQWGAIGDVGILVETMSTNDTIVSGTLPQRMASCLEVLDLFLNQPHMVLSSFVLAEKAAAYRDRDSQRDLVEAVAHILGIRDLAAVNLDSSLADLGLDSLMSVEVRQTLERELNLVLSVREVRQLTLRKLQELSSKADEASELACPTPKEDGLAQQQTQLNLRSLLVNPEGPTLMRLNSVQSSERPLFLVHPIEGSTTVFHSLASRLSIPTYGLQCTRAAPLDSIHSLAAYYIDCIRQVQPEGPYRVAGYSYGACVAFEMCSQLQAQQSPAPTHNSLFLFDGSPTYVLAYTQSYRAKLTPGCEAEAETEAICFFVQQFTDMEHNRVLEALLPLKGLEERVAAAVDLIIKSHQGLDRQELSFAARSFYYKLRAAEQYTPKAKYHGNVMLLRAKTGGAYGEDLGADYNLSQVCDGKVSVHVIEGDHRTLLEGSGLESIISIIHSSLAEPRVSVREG
Peroxisome proliferator-activated receptor gamma (Homo sapiens), sequence (P37231 whole entry, looked up, the tested form may be a part): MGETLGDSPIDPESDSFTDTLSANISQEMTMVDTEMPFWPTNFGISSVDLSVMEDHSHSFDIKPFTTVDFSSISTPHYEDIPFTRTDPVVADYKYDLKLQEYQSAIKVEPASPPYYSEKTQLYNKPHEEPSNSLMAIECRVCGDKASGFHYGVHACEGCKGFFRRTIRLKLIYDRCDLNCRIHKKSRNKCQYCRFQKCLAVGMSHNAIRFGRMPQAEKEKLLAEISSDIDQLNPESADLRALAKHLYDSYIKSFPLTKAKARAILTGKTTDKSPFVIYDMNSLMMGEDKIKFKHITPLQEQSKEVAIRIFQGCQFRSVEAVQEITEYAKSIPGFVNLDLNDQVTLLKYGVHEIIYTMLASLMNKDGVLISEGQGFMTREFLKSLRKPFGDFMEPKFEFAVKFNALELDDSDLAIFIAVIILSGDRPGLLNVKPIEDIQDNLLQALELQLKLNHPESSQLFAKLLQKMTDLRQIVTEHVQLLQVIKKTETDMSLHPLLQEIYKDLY

Regarding `O=P(OCCCl)(OCCCl)OCCCl`, the outcome in assay [1], in [2], in [3], in [4], in [5] and in assay [6] was inactive. Further, the compound was classed as inactive in [7], in assay [8], in assay [9], in [10], in [11] and in [12]. The call in [13], in [14] and in [15] was inactive.

Usually AC50 stands for the concentration at which the activity in the assay is half-maximal. For `Clc1ccc(C(c2ccc(Cl)cc2)C(Cl)Cl)cc1`, the AC50 is 92.4 µM (active) in assay [1], 80.9 µM (active) in assay [2] and 73.7 µM (active) in assay [11]. Moreover, the compound was called inactive in assay [3], in assay [12], in [13], in [14] and in assay [15].

With `CCCCC(CC)COC(=O)c1ccc(C(=O)OCC(CC)CCCC)c(C(=O)OCC(CC)CCCC)c1` (stereo unspecified), the compound was called inactive in assay [1], in assay [2], in assay [3], in assay [11], in [13] and in [14]. In addition, the outcome in [15] was inactive.

With `[As]#[In]`, the compound was classed as inactive in [1], in assay [2], in assay [5], in assay [7], in [9] and in assay [10]. The outcome in assay [11], in assay [12], in assay [13], in assay [14] and in assay [15] was inactive.

With `Clc1ccc(C(c2ccc(Cl)cc2)C(Cl)(Cl)Cl)cc1`, the AC50 was 70.1 µM (active) in assay [1] and 66.6 µM (active) in assay [11]. For the same compound, the compound was called inactive in [2], in assay [3], in [16], in [12], in assay [13] and in assay [14]. Also, in [15], the compound was called inactive.

On to `CCNS(=O)(=O)C(F)(F)C(F)(F)C(F)(F)C(F)(F)C(F)(F)C(F)(F)C(F)(F)C(F)(F)F`, for which the call in assay [1], in [2], in assay [3], in [13], in assay [14] and in assay [15] was inactive. For the same compound, in [11], the AC50 is 48.2 µM (active).

In the case of `C=CCc1ccc2c(c1)OCO2`, the call in [1], in [2], in [3], in assay [11], in [12] and in assay [13] was inactive. For the same compound, the compound was called inactive in assay [14] and in assay [15].

Take `CN(C)[C@@H]1C(=O)C(C(N)=O)=C(O)[C@@]2(O)C(=O)C3=C(O)c4c(O)cccc4[C@@](C)(O)[C@H]3C[C@@H]12`: the outcome in [1], in assay [2], in [3], in assay [16], in assay [11] and in assay [12] was inactive. Moreover, the result in assay [13], in [14] and in assay [15] was inactive.

Turning to `Nc1ccc(Cc2ccc(N)cc2)cc1`, the call in [1], in assay [2], in [3], in assay [7], in assay [16] and in assay [11] was inactive. In addition, the compound was called inactive in assay [13], in [14] and in assay [15]. In addition, the AC50 is 40.3 µM (active) in [4]; 4.31 µM (active) in [5]; 4.68 µM (active) in assay [6]; 24 µM (active) in assay [8]; 65.5 µM (active) in [9]; 3.84 µM (active) in [10].

With `N#CC(Br)(Br)C(N)=O`, the outcome in assay [1], in assay [2], in assay [3], in assay [5], in [6] and in [16] was inactive. Also, the result in [11], in assay [12], in assay [13], in assay [14] and in assay [15] was inactive. For the same compound, the AC50 in assay [10] is 50 µM (active).

The values above are taken from PubChem BioAssay (EPA / NIEHS).
